Test results from PubChem BioAssay (EPA / NIEHS).
Calls of active or inactive are those of the source. How the source made its calls: active means hit-call score of the fitted dose curve at least 0.9, where 1 is the maximum; inactive means score below 0.9.

How the values were obtained:
[1] = ATG_CRE_CIS: Attagene CIS-FACTORIAL HepG2 Assay for human cAMP Responsive Element (CRE) binding protein 3 (AID 2282926); conditions: HepG2 CRE cis-reporter, Attagene multiplexed mRNA; actives raise or lower the signal
Summary of the method: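 Liver-derived HepG2, transfected with a CRE-containing reporter panel, exposed 24 h; transcript levels sized and quantified by capillary electrophoresis of labelled amplicons; signal changes either way referenced to vehicle.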

[2] = molecular target: CCAAT/enhancer-binding protein beta (Homo sapiens) (UniProt P17676); assay: ATG_C_EBP_CIS: Attagene CIS-FACTORIAL HepG2 Assay for human CCAAT/Enhancer Binding Protein (C/EBP) beta (AID 2282927); conditions: HepG2 Attagene cis-factorial transcription factor reporter; actives raise or lower the signal
Summary of the method: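 Endogenous C/EBPb-driven reporter transcripts measured in transfected human HepG2 cells at 24 h via RT-PCR and capillary electrophoresis of labelled fragments. Activity fitted in both directions relative to DMSO baseline.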

[3] = ATG_CMV_CIS: Attagene CIS-FACTORIAL HepG2 Assay for human CMV (Internal Marker) (AID 2282928); conditions: HepG2 CMV promoter reporter, transcription factor profiling; actives raise or lower the signal;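 further: endpoint acts as a background internal control marker rather than a target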
Summary of the method: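 24 h chemical treatment, HepG2 with transient multi-reporter transfection; RNA → oligo(dT) RT → PCR → 6-FAM extension → HpaI digest → CE fluorescence. Bidirectional fit, DMSO negative control.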

[4] = ATG_DR4_LXR_CIS: Attagene CIS-FACTORIAL HepG2 Assay for human Liver X Receptor (LXR), DR4 submotif (AID 2282929); conditions: HepG2 Attagene DR4 cis-reporter, mRNA transcription; actives raise or lower the signal
Summary of the method: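 Measures endogenous transcription factor activity via a DR4-driven reporter transcript in human HepG2 cells. Compounds incubated 24 h; mRNA quantified by RT-PCR and capillary electrophoresis, analysed as gain or loss of signal versus DMSO.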

[5] = molecular target: Aryl hydrocarbon receptor (Homo sapiens) (UniProt P35869); assay: ATG_Ahr_CIS: Attagene CIS-FACTORIAL HepG2 Assay for human Aryl Hydrocarbon Receptor (Ahr) (AID 2282930); conditions: HepG2 AhR cis-factorial reporter transcription; actives raise or lower the signal
Summary of the method: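 Reporter mRNA levels, quantified by RT-PCR and fluorescent capillary electrophoresis, reflect endogenous AhR transcriptional activity in HepG2 cells carrying transfected cis-promoter reporter constructs. Readout at 24 h post-dose; gain or loss fitted against DMSO baseline.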

[6] = ATG_AP_1_CIS: Attagene CIS-FACTORIAL HepG2 Assay for human Activator Protein 1 (AP-1) (AID 2282931); conditions: HepG2 Attagene cis-factorial AP-1 reporter mRNA; actives raise or lower the signal
Summary of the method: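 Bidirectional concentration-response fitting against DMSO controls. Underlying signal: reporter mRNA from cis-promoter constructs in transiently transfected HepG2, measured after 24 h by RT-PCR and capillary electrophoresis.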

[7] = ATG_AP_2_CIS: Attagene CIS-FACTORIAL HepG2 Assay for human Activator Protein 2 (AP-2) (AID 2282932); conditions: HepG2 AP-2 cis-reporter, Attagene transcription factor profiling; actives raise or lower the signal
Summary of the method: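 Transiently transfected HepG2 cells are exposed to chemical for 24 h. Reporter transcripts are then measured as fluorescence following RT-PCR and capillary separation, and gain- or loss-of-signal is fitted relative to DMSO.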

[8] = ATG_BRE_CIS: Attagene CIS-FACTORIAL HepG2 Assay for human Bone Morphogenetic Protein (BMP) Response Element (BRE) (AID 2282933); conditions: HepG2 BMP response element reporter, Attagene transcription factor profiling; actives raise or lower the signal
Summary of the method: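 HepG2 cells transiently transfected with multiplexed cis-element reporter units were dosed with chemical for 24 h. Reporter mRNA was measured by RT-PCR with fluorescent labelling, HpaI digestion and capillary electrophoresis; bidirectional fitting relative to DMSO.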

[9] = molecular target: Transcription factor E2F1 (Homo sapiens) (UniProt Q01094); assay: ATG_E2F_CIS: Attagene CIS-FACTORIAL HepG2 Assay for human E2F Transcription Factor 1 (AID 2282935); conditions: HepG2 Attagene cis-reporter, E2F reporter RNA transcripts; actives raise or lower the signal
Summary of the method: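 Fluorescent RT-PCR products, digested with HpaI for 2 h at 37 C, are separated by capillary electrophoresis. Source RNA comes from transfected HepG2 cultures treated for 24 h.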

[10] = molecular target: Retinoic acid receptor alpha (Homo sapiens) (UniProt P10276); assay: ATG_DR5_RAR_CIS: Attagene CIS-FACTORIAL HepG2 Assay for human Retinoic Acid Receptor Alpha (RARE), DR5 submotif (AID 2282934); conditions: HepG2 Attagene cis-factorial RARE DR5 reporter, mRNA; actives raise or lower the signal
Summary of the method: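 Reporter transcripts from a DR5-regulated unit, measured via RT-PCR plus capillary electrophoresis, reflect endogenous RAR activity in transiently transfected human HepG2 liver cells. Exposure lasted 24 h; gain or loss of signal scored against DMSO.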

Chain of Transcription factor E2F1 (Homo sapiens) (Q01094 whole entry, looked up): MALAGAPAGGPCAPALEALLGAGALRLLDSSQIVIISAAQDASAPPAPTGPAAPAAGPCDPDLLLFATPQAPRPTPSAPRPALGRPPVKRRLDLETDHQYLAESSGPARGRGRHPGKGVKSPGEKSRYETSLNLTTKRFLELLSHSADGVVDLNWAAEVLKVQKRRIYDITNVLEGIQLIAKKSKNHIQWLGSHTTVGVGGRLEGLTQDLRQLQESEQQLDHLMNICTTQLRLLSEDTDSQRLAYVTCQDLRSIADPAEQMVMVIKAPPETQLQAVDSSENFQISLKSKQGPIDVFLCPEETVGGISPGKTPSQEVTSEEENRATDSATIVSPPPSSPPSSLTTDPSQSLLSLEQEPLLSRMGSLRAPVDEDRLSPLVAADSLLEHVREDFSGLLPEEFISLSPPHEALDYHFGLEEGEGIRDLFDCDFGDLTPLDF
Chain of Retinoic acid receptor alpha (Homo sapiens) (P10276 whole entry, looked up): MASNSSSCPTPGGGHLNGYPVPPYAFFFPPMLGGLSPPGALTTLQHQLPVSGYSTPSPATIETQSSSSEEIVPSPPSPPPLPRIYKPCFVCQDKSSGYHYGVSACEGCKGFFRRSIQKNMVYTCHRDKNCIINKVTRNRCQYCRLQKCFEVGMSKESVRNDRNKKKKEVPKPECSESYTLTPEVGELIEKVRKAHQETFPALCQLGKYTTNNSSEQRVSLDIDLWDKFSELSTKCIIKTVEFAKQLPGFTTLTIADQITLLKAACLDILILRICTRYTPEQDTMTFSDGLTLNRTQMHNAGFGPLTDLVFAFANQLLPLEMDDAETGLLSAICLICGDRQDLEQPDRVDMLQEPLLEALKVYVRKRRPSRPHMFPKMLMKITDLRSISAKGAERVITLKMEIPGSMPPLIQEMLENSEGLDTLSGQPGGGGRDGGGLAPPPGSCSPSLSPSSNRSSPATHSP
Chain of CCAAT/enhancer-binding protein beta (Homo sapiens) (P17676 whole entry, looked up, the tested form may be a part): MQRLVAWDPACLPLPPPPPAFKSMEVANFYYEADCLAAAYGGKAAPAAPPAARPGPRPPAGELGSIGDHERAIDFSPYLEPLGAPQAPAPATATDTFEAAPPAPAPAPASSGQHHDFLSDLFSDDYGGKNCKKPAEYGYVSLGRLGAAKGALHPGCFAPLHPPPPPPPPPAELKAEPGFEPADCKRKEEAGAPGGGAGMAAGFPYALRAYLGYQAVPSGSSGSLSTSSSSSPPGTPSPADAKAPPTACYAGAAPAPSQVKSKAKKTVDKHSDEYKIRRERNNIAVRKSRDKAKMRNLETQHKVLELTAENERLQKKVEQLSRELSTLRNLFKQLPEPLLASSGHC
Chain of Aryl hydrocarbon receptor (Homo sapiens) (P35869 whole entry, looked up): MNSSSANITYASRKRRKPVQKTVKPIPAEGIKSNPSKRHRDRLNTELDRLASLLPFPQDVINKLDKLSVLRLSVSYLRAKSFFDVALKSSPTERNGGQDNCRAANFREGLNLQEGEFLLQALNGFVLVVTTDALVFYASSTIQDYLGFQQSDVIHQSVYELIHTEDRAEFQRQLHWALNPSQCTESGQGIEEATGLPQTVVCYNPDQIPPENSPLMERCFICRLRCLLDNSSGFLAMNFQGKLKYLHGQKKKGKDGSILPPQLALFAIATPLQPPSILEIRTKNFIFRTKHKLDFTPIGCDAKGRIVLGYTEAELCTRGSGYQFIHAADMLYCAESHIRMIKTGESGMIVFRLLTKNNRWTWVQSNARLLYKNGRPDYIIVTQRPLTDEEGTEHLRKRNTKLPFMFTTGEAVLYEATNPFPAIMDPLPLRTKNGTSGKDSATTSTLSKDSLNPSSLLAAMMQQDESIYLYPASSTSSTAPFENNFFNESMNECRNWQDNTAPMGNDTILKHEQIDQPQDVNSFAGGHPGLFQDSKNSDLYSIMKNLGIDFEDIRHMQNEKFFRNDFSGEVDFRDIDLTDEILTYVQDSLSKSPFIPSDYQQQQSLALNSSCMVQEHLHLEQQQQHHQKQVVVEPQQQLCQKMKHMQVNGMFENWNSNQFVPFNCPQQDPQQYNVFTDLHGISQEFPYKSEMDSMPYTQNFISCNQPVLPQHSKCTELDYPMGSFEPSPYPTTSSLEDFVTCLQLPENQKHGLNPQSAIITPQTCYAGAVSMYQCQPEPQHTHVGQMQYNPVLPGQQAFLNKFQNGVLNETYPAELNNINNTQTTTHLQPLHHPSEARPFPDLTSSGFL

CC(=O)c1cc(C(C)(C)C)cc2c1CCC2(C)C
AC50 [1]: 100 µM (active)
AC50 [2]: 159 µM (active)
AC50 [3]: 62.5 µM (active)
AC50 [4]: 26.1 µM (active)
outcome [5]: inactive
AC50 [6]: 70.4 µM (active)
AC50 [7]: 161 µM (active)
outcome [8]: inactive
AC50 [9]: 171 µM (active)

CCOP(OCC)OCC
outcome [1]: inactive
outcome [2]: inactive
outcome [3]: inactive
outcome [4]: inactive
outcome [5]: inactive
outcome [6]: inactive
outcome [7]: inactive
outcome [8]: inactive
outcome [10]: inactive
outcome [9]: inactive

O=C(c1ccccc1)C(Cl)Cl
outcome [1]: inactive
outcome [2]: inactive
AC50 [3]: 28.7 µM (active)
AC50 [4]: 8.03 µM (active)
outcome [5]: inactive
AC50 [6]: 53.4 µM (active)
outcome [7]: inactive
outcome [8]: inactive
outcome [10]: inactive
outcome [9]: inactive

ClCCBr
outcome [1]: inactive
outcome [2]: inactive
outcome [3]: inactive
outcome [4]: inactive
outcome [5]: inactive
outcome [6]: inactive
outcome [7]: inactive
outcome [8]: inactive
outcome [9]: inactive

OCc1ccco1
outcome [1]: inactive
outcome [2]: inactive
outcome [3]: inactive
outcome [4]: inactive
outcome [5]: inactive
outcome [6]: inactive
outcome [7]: inactive
outcome [8]: inactive
outcome [9]: inactive

CCOP(=S)(OCC)SCSP(=S)(OCC)OCC
outcome [1]: inactive
outcome [2]: inactive
outcome [3]: inactive
outcome [4]: inactive
outcome [5]: inactive
outcome [6]: inactive
outcome [7]: inactive
outcome [8]: inactive
outcome [10]: inactive
outcome [9]: inactive

CC(C)CCCCCCOC(=O)c1ccccc1C(=O)OCCCCCCC(C)C
outcome [1]: inactive
outcome [2]: inactive
outcome [3]: inactive
outcome [4]: inactive
outcome [5]: inactive
outcome [6]: inactive
outcome [7]: inactive
outcome [8]: inactive
outcome [9]: inactive

COP(=S)(OC)Oc1cc(Cl)c(Cl)cc1Cl
outcome [1]: inactive
outcome [2]: inactive
outcome [3]: inactive
outcome [4]: inactive
AC50 [5]: 11.3 µM (active)
AC50 [6]: 41.8 µM (active)
outcome [7]: inactive
AC50 [8]: 64.5 µM (active)
outcome [10]: inactive
outcome [9]: inactive

COP(=O)(OC)O/C(=C\Cl)c1cc(Cl)c(Cl)cc1Cl
outcome [1]: inactive
outcome [2]: inactive
outcome [3]: inactive
AC50 [4]: 58.2 µM (active)
outcome [5]: inactive
AC50 [6]: 62.4 µM (active)
AC50 [7]: 26.9 µM (active)
AC50 [8]: 70.3 µM (active)
outcome [10]: inactive
outcome [9]: inactive

O=C(O)Cc1ccccc1
outcome [1]: inactive
outcome [2]: inactive
outcome [3]: inactive
outcome [4]: inactive
outcome [5]: inactive
outcome [6]: inactive
outcome [7]: inactive
outcome [8]: inactive
outcome [10]: inactive
outcome [9]: inactive

CC1(C)Cc2cccc(O)c2O1
outcome [1]: inactive
outcome [2]: inactive
outcome [3]: inactive
outcome [4]: inactive
outcome [5]: inactive
outcome [6]: inactive
outcome [7]: inactive
outcome [8]: inactive
outcome [10]: inactive
outcome [9]: inactive

COC(=O)c1sccc1S(=O)(=O)NC(=O)Nc1nc(C)nc(OC)n1
outcome [1]: inactive
outcome [2]: inactive
outcome [3]: inactive
outcome [4]: inactive
outcome [5]: inactive
outcome [6]: inactive
outcome [7]: inactive
outcome [8]: inactive
outcome [10]: inactive
outcome [9]: inactive

O=C1C(Cl)=C(Cl)C(=O)c2ccccc21
outcome [1]: inactive
outcome [2]: inactive
outcome [3]: inactive
outcome [4]: inactive
AC50 [5]: 1.86 µM (active)
outcome [6]: inactive
outcome [7]: inactive
outcome [8]: inactive
outcome [10]: inactive
outcome [9]: inactive

ClCc1cccnc1
AC50 [1]: 57 µM (active)
outcome [2]: inactive
outcome [3]: inactive
outcome [4]: inactive
outcome [5]: inactive
outcome [6]: inactive
outcome [7]: inactive
outcome [8]: inactive
outcome [9]: inactive

CCOP(=S)(OCC)Oc1ccc(S(C)=O)cc1 (stereo not given)
outcome [1]: inactive
outcome [2]: inactive
outcome [3]: inactive
outcome [4]: inactive
AC50 [5]: 32.5 µM (active)
outcome [6]: inactive
outcome [7]: inactive
outcome [8]: inactive
outcome [10]: inactive
outcome [9]: inactive

CC1CN1P(=O)(N1CC1C)N1CC1C (stereo not given)
outcome [1]: inactive
outcome [2]: inactive
outcome [3]: inactive
outcome [4]: inactive
outcome [5]: inactive
outcome [6]: inactive
outcome [7]: inactive
outcome [8]: inactive
outcome [9]: inactive

CC(C#N)CCC#N (stereo not given)
outcome [1]: inactive
outcome [2]: inactive
outcome [3]: inactive
outcome [4]: inactive
outcome [5]: inactive
outcome [6]: inactive
outcome [7]: inactive
outcome [8]: inactive
outcome [10]: inactive
outcome [9]: inactive

NNC(=S)NN
outcome [1]: inactive
outcome [2]: inactive
outcome [3]: inactive
outcome [4]: inactive
outcome [5]: inactive
outcome [6]: inactive
outcome [7]: inactive
outcome [8]: inactive
outcome [9]: inactive

CCC1(c2ccc(N)cc2)CCC(=O)NC1=O (stereo not given)
outcome [1]: inactive
outcome [2]: inactive
outcome [3]: inactive
outcome [4]: inactive
outcome [5]: inactive
outcome [6]: inactive
outcome [7]: inactive
outcome [8]: inactive
outcome [9]: inactive

COP(=S)(OC)Oc1ccc(Sc2ccc(OP(=S)(OC)OC)cc2)cc1
outcome [1]: inactive
outcome [2]: inactive
AC50 [3]: 15.5 µM (active)
AC50 [4]: 100 µM (active)
outcome [5]: inactive
outcome [6]: inactive
outcome [7]: inactive
AC50 [8]: 6.58 µM (active)
outcome [10]: inactive
outcome [9]: inactive

Nc1cccc(Cl)c1
outcome [1]: inactive
outcome [2]: inactive
outcome [3]: inactive
outcome [4]: inactive
outcome [5]: inactive
outcome [6]: inactive
outcome [7]: inactive
outcome [8]: inactive
outcome [9]: inactive

O=C(NCO)NCO
outcome [1]: inactive
outcome [2]: inactive
outcome [3]: inactive
outcome [4]: inactive
outcome [5]: inactive
outcome [6]: inactive
outcome [7]: inactive
outcome [8]: inactive
outcome [9]: inactive

CC(C)C1CCC(Cc2ccc(Cl)cc2)C1(O)Cn1cncn1 (stereo not given)
outcome [1]: inactive
outcome [2]: inactive
outcome [3]: inactive
AC50 [4]: 18.1 µM (active)
AC50 [5]: 3.08 µM (active)
AC50 [6]: 17.5 µM (active)
outcome [7]: inactive
AC50 [8]: 11 µM (active)
outcome [10]: inactive
outcome [9]: inactive

O=CC=O
outcome [1]: inactive
outcome [2]: inactive
outcome [3]: inactive
outcome [4]: inactive
outcome [5]: inactive
outcome [6]: inactive
outcome [7]: inactive
outcome [8]: inactive
outcome [10]: inactive
outcome [9]: inactive
